# Several values for one entry are separate records, joined by “and”; a condition that tells them apart may be missing. Equal values may be shown once. Inconclusive results are not listed. Values without a mark were called inactive. Calls come from the whole dose curve; as a rule, active = well fitted activation curve with a large enough effect; inconclusive = small, poorly fitted or top-dose-only effect; inactive = no such curve, though single readings can be large or run the other way.
# Molecular target: Cellular tumor antigen p53 (Homo sapiens) (UniProt P04637)
# Sequence (P04637 whole entry, looked up): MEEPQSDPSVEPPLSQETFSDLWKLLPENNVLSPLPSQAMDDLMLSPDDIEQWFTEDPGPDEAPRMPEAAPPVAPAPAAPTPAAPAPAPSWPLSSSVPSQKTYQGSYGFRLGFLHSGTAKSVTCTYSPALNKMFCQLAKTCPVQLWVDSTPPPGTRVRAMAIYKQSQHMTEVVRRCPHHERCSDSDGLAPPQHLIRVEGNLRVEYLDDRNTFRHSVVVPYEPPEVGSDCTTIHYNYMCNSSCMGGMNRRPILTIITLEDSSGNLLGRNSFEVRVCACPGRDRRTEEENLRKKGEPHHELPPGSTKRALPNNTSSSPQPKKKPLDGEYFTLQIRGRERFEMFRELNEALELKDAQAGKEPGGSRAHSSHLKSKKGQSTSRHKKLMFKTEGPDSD
# Test: Primary qHTS for small molecule compounds that upregulate eGFP-tagged delta133p53alpha (in N-terminal) cells. (AID 2060322);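 note: series mostly up to about 56 µM; 0% = DMSO vehicle and 100% = reference activator; nearly all actives have a fitted effect of over 75% in size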
# Conditions: NCI-H358 eGFP-delta133p53alpha fluorescence, 24 h; activation: hits give high values
# Method in brief: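 NCI-H358 cells pre-induced 24 h with 10 ng/ml doxycycline for eGFP-delta133p53alpha, plated dox-free and exposed 24 h at 37C to titrated compounds. Fixed, Hoechst-stained; gated GFP peak intensity by laser scanning cytometry, normalized to DMSO (0%) and 57.5 uM 5-azacytidine (100%).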
row,Structure (SMILES),activation
1,CC(Cc1ccccc1)NCCn1cnc2c1c(=O)n(C)c(=O)n2C (stereo unspecified),9.6%
2,Clc1ccc(COC(Cn2ccnc2)c2ccc(Cl)cc2Cl)cc1 (stereo unspecified),24.3% and 15.7%
3,C[C@@H]1[C@@H](CC(C[C@H]2O[C@@H]3O[C@]4(C)CC[C@@H]5[C@H](C)CC[C@@H]([C@H]2C)[C@@]35OO4)C[S+](=O)([O-])c2ccc(COC(=O)N(C)C)cc2)O[C@@H]2O[C@]3(C)CC[C@H]4[C@H](C)CC[C@@H]1[C@@]24OO3 (stereo partly specified),8.23%
4,C=C1C[C@H]2[C@H]3CCC(=O)[C@@]3(C)CC[C@@H]2[C@@]2(C)C=CC(=O)C=C12,3.97%
5,Nc1nc(N)nc(NC2CC2)n1,5.02%
6,C[C@]12CC[C@H]3[C@@H](CCC4=CC(=O)CC[C@@H]43)[C@@H]1CC[C@@H]2OC(=O)CCc1ccccc1,2.51%
7,Nc1ccc([As](=O)(O)O)cc1,-5.02%
8,C[C@]12Cc3cn[nH]c3C[C@@H]1CC[C@@H]1[C@H]2CC[C@@]2(C)[C@H]1CC[C@]2(C)O,-11.9%
9,CC(C)(C)[C@]1(O)C[C@@H]2OC(=O)C[C@@]23C(=O)O[C@@H]2OC(=O)[C@H](O)C213 (stereo partly specified),7.05%
10,CCC(CC)(CNC(=O)CCCO)c1cccc(OC)c1,16.7%
11,NC(=O)c1cc([N+](=O)[O-])cc([N+](=O)[O-])c1,0.837%
12,ClCCN1CCCC1,4.18%
13,CCN(CC)CCOC(=O)C(C)(c1ccccc1)c1ccccc1,-8.47%
14,c1ccc(N2CCNCC2)cc1,-33.3%
15,C[C@]12CC[C@H]3[C@@H](CC=C4C[C@@H](O)CC[C@@]43C)[C@@H]1CC[C@@H]2O,-16.7%
16,Fc1cc(Br)ccc1CBr,-29.9%
17,CCC(=O)O[C@@H]1C=C2CCC3C(CCC4(C)C3CC[C@@H]4OC(=O)CC)C2CC1 (stereo partly specified),6.21%
18,C[C@]12CCC(=O)C(O)=C1CC[C@@H]1[C@H]3CCC(=O)[C@@]3(C)CC[C@@H]12,-8.48%
19,N#Cc1nn(-c2c(Cl)cc(C(F)(F)F)cc2Cl)c(N)c1S(=O)C(F)(F)F (stereo unspecified),-2.51%
20,Sc1ccccc1Cl,-0.837%
21,O=C(O)c1ccc2[nH]cc(CCCCN3CC=C(c4ccccc4)CC3)c2c1,-5.08%
22,Nc1ccccc1,-8.47%
23,O=c1c(C2CC(c3ccc(-c4ccc(Br)cc4)cc3)Cc3ccccc32)c(O)sc2ccccc12 (stereo unspecified),-13%
24,C[C@@H]1CC[C@@]2(OC1)O[C@H]1C[C@H]3[C@@H]4CC=C5C[C@@H](O[C@@H]6O[C@H](CO)[C@@H](O[C@@H]7O[C@@H](C)[C@H](O)[C@@H](O)[C@@H]7O)[C@H](O)[C@@H]6O[C@@H]6O[C@@H](C)[C@H](O)[C@@H](O)[C@@H]6O)CC[C@]5(C)[C@@H]4CC[C@]3(C)[C@@H]1[C@H]2C,15.2%
25,CC1=C2C[C@@H]3[C@@H](CC=C4C[C@@H](O)CC[C@@]43C)[C@@H]2CC[C@]12O[C@H]1C[C@H](C)CN[C@H]1[C@H]2C,14%
26,c1ccc2c(c1)Nc1ccccc1S2,13% and 14.2%

# — PubChem BioAssay (NCATS)
